In PubChem BioAssay (NCATS):
Records with an inconclusive call do not appear. Calls of active or inactive are those of the source. Unless noted, the call rests on the fitted dose curve.

Legend:
[1] = qHTS for Inhibitors of the Functional Ribonucleoprotein Complex (vRNP) of Lassa (LASV) Arenavirus: LASV Primary Screen - GLuc reporter signal (AID 1347082; calls by dose curve; tested in HEK293 reporter line; further: nearly all actives have a fitted effect of over 60% in size)
[2] = qHTS for Inhibitors of the Functional Ribonucleoprotein Complex (vRNP) of Lassa (LASV) Arenavirus: Viability assay - alamar blue signal for LASV Primary Screen (AID 1347083; calls by dose curve; tested in HEK293 reporter line; further: nearly all actives have a fitted effect of over 80% in size)
[3] = qHTS for Inhibitors of the Functional Ribonucleoprotein Complex (vRNP) of Lymphocytic Choriomeningitis Arenaviruses (LCMV): Viability assay - alamar blue signal for LCMV Primary Screen (AID 1347085; calls by dose curve; tested in HEK293 reporter line; further: nearly all actives have a fitted effect of over 80% in size)
[4] = molecular target: Nucleoprotein (Lymphocytic choriomeningitis virus (strain Armstrong)) (UniProt P09992); test: qHTS for Inhibitors of the Functional Ribonucleoprotein Complex (vRNP) of Lymphocytic Choriomeningitis Arenaviruses (LCMV): LCMV Primary Screen - GLuc reporter signal (AID 1347086); further: nearly all actives have a fitted effect of over 70% in size

Measured: Potency
Further: series mostly up to about 57 µM.

Chain of Nucleoprotein (Lymphocytic choriomeningitis virus (strain Armstrong)) (P09992 whole entry, looked up): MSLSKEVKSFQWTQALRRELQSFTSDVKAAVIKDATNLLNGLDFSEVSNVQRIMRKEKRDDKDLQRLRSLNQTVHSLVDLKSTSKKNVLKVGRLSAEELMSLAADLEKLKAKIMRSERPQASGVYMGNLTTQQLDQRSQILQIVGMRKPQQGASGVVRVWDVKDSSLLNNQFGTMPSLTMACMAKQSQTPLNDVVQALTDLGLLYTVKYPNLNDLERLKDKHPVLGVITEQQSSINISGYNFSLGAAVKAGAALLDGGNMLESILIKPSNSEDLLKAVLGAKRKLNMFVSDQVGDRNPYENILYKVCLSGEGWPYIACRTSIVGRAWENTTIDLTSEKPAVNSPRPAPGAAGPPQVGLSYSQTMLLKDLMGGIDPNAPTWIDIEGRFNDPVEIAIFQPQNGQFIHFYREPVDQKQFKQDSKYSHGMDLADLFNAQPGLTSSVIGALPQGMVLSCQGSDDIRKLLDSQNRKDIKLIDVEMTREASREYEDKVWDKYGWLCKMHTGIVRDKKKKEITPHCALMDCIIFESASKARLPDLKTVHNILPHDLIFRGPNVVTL

CC1(C)S[C@@H]2[C@H](NC(=O)C(C(=O)O)c3ccccc3)C(=O)N2[C@H]1C(=O)O (stereo partly specified)
inactive: all assays above

C[C@@H]1C[C@H]2[C@@H]3CCC4=CC(=O)C=C[C@]4(C)[C@@]3(F)[C@@H](O)C[C@]2(C)[C@@]1(O)C(=O)CO
inactive: all assays above

O=c1n(CCCN2CCN(c3cccc(Cl)c3)CC2)nc2ccccn12
inactive: all assays above

CCN(CC)CCOC(=O)C1(C2CCCCC2)CCCCC1
inactive: all assays above

O=C(OC1C[C@H]2CC[C@@H](C1)[N+]21CCCC1)C(O)(c1ccccc1)c1ccccc1 (stereo partly specified)
inactive: all assays above

Nc1nc2c(ncn2COCCO)c(=O)[nH]1
inactive: all assays above

Oc1cn2c(n1)Nc1ccc(Cl)c(Cl)c1C2
inactive: all assays above

Cn1cnc2c(F)c(Nc3ccc(Br)cc3Cl)c(C(=O)NOCCO)cc21
inactive: all assays above

O=C(O)C1(C(=O)O)CCC1.[NH2-].[NH2-].[Pt+2]
inactive: all assays above
